Only some compounds are listed: those with a hit (about 3.5% of all), similar ones and a draw of the others.
GPR151 ag: activates the human receptor GPR151; activation, % at 11.2 µM; PathHunter beta-arrestin GPR151 cells, luminescence; 1% of 650,000 active; in the data active = activation above about 4.9%;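 also: 0% = median of compound wells and 100% = cells with positive control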
Target sequence (Q8TDV0 whole entry, looked up): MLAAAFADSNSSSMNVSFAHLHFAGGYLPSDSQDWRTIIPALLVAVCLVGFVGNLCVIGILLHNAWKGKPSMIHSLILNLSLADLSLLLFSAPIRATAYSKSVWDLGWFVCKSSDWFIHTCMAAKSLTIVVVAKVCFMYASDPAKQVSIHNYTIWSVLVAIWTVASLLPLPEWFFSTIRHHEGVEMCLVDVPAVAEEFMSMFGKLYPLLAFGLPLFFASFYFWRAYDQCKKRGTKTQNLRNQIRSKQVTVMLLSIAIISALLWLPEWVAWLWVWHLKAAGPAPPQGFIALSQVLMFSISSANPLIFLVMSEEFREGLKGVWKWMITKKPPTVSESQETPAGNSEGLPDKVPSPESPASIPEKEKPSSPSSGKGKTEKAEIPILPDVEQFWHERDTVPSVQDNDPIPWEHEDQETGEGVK
MITF primary: blocks human microphthalmia-associated transcription factor; AlphaScreen MITF homodimerization, bead proximity signal; O75030; inhibition, % at 2.6 µM; 0.91% of 650,000 active; in the data active = inhibition above about 50%;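 also: 0% = vehicle wells with protein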
FBW7 activator: activators of human E3 ligase FBW7; AlphaScreen FBW7–phospho-cyclin E peptide binding, activator screen; normalized activity (activation), % at 26.1 µM; AID 1259310; Q969H0; 0.13% of 650,000 active; in the data active = normalized activity above about 1.9%;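 also: purified mutant Fbw7 with reduced substrate affinity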
TEAD-YAP inh: TEAD-YAP interaction inhibition | HEK-TIYL cells, TEAD-Gal4/YAP UAS-luciferase luminescence | inhibition, % at 9.12 µM | 1.4% of 640,000 active | AID 1259422; in the data active = inhibition above about 32%;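 also: 0% = median of test compound wells and 100% = reference inhibitor wells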
MITF inh conf: confirmation of human MITF inhibitors | 16% of 4,700 active | shares compounds with MITF primary | inhibition, % at 2.6 µM | AlphaScreen MITF homodimerization, biotin/His-MITF beads;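 active = inhibition above a cutoff derived from the DMSO control wells, cut at about 28% in these data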;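 also: 0% = MITF dimer wells with DMSO only; inhibitors lower the bead chemiluminescence by keeping MITF from dimerizing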
AlphaScreen intf2: optically interferes with AlphaScreen signal. inhibition, % at 2.6 µM. shares compounds with MITF primary. AID 1259376. LysRS AlphaScreen counterscreen, signal interference, triplicate. 7.6% of 4,700 active;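 active = inhibition above a cutoff derived from the DMSO control wells, cut at about 30% in these data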
An asterisk follows results filed as active; x = no result shown.

SMILES	GPR151 ag	MITF primary	FBW7 activator	TEAD-YAP inh	MITF inh conf	AlphaScreen intf2
CCN1C(=O)NC(c2cc(Br)ccc2OC)C(C(=O)OC)=C1C (stereo not given)	4	59*	0	4	2	8
CN(CC(=O)Nc1c2c(nc3ccccc13)CCC2)Cc1ccccc1	2	71*	0	-5	11	9
CN(C)c1ccc(C(CN)N2CCc3ccccc3C2)cc1 (stereo not given)	-1	18	0	-1	x	x
COc1ccccc1C(=O)Nc1noc2ccccc12	-5	15	0	27	x	x
COC(=O)C(CC(C)C)NC(=O)CCC(NC(=O)OCc1ccccc1)C(=O)OCc1ccccc1 (stereo not given)	1	9	0	9	x	x
COc1ccc(-c2cc(C(=O)N/N=C\c3ccc(N(C)C)cc3)[nH]n2)cc1	-1	11	0	45*	x	x
CN(C)CCCNCC(=O)c1c(-c2ccccc2)n(C)c2ccccc12	0	51*	1	-12	-7	8
C=CCc1ccc(OCCCCN2CCNCC2)c(OC)c1	2	67*	0	-11	6	1
O=C(/C=C\c1ccccc1)Nc1c2c(nn1-c1cccc(Cl)c1)CSC2	2	67*	0	-3	10	-1
O=C(O)/C=C/c1cccc(-c2cnc3ccc(NC4CCOCC4)nn23)c1	1	13	0	4	x	x
COc1ccc(CC(=O)Nc2nccs2)cc1OC	4	1	0	8	x	x
CSc1ccccc1NC(=O)CN(C)C(C)C(=O)NCc1ccc2c(c1)OCO2 (stereo not given)	4	88*	0	9	-3	13
O=[N+]([O-])c1ccccc1CN1CCc2ccccc2C1	2	21	0	11	x	x
COc1cc(CN2CCN(C(=O)CC(C)C)CC2)cc(OC)c1OC	1	70*	0	4	6	2
COc1ccc(CCNC(=O)c2ccc3c(=O)n(Cc4ccco4)c(=S)[nH]c3c2)cc1OC	-1	-5	0	-8	x	x
CC(=O)N1CCN(c2ccc(NC(=S)NC(=O)c3ccccc3)cc2)CC1	0	52*	0	-7	8	20
CCN1CCN(C2CCN(Cc3ccc(OC)c(OC)c3OC)CC2)CC1	-1	61*	0	3	-13	-7
Cc1ccc(-c2cc(C(=O)Nc3nc4ccc(Br)cc4s3)c3ccccc3n2)s1	-1	-2	0	7	x	x
CCOC(=O)/C(C#N)=N/Nc1cccc(S(=O)(=O)N2CCOCC2)c1	0	12	0	-2	x	x
CC(NCCN(C)C)C(=O)Nc1ccc2c(c1)OCO2 (stereo not given)	0	73*	0	3	3	2
COc1ccc(CNC(=O)c2cnn3c2NC(c2ccc4c(c2)OCO4)CC3C(F)(F)F)cc1 (stereo not given)	1	68*	0	-21	-9	-3
c1ccc(Nc2nc3nonc3nc2Nc2ccccc2)cc1	0	14	0	36*	x	x
COc1ccc(CNn2c(-c3ccc(F)cc3)nc3ccccc3c2=O)cc1OC	-2	21	0	0	x	x
O=C1NC(=O)C(CCCc2ccccc2)(C2CCN(C(=O)Cc3cccs3)CC2)N1 (stereo not given)	0	-18	0	6	x	x
COc1ccccc1C(=O)Nc1ccc2c(c1)CN(Cc1ccn[nH]1)CC2	-1	8	0	-6	x	x
SMILES	GPR151 ag	MITF primary	FBW7 activator	TEAD-YAP inh	MITF inh conf	AlphaScreen intf2
O=C(O)CNC(=O)CC1S/C(=N/N=C2\CSC(=O)N2)NC1=O (stereo not given)	3	88*	0	3	80*	100*
CN1CCc2c1nc1ccccc1c2NC(=O)CNC1CC1	0	53*	0	-7	16	24
Cc1ccc(OCc2nn3c(-c4ccc(F)cc4)nnc3s2)cc1	2	-5	0	-8	x	x
C=CCN1C(=O)/C(=C\c2ccc(C(=O)O)cc2)S/C1=N/c1nnc(CC)s1	1	6	0	1	x	x
COc1ccc(CN2CCN(Cc3ccc(OC)c(OC)c3)CC2)cc1	0	74*	0	18	-8	-2
O=C(Cc1cccc2ccccc12)Nc1nnc(-c2ccncc2)o1	0	71*	0	2	52*	98*
CCn1c2ccccc2c2cc(CN3CCN(Cc4ccccc4C(F)(F)F)CC3)ccc21	-2	70*	0	5	14	17
O=Nc1onc(-c2ccc([N+](=O)[O-])cc2)c1NO	1	-12	0	10	x	x
O=C(CSc1cccc[n+]1[O-])Nc1ccc(Cl)cn1	-1	13	0	-6	x	x
CCCSc1nc(N2CCCCC2)c2c(c1C#N)CCCC2	0	66*	0	-4	-7	-5
O=C(C1CCN(Cc2ccccc2)CC1)N1CCN(C/C=C/c2ccccc2)CC1	2	60*	0	17	10	13
CC(C)(C)c1nnc(NC(=O)CN2C(=O)C3C4C=CC(C4)C3C2=O)s1 (stereo not given)	0	68*	0	4	1	-10
O=[N+]([O-])c1ccccc1CN1CCN(C2CC3CCC2C3)CC1 (stereo not given)	-1	67*	0	-2	11	11
CC1CCCC(N2CCN(Cc3cccc(F)c3)CC2)C1 (stereo not given)	-1	69*	0	-1	-3	-7
Nc1nnc(SCC(=O)NCCCCNC(=O)CSc2nnc(N)s2)s1	1	-1	0	-2	x	x
O=C(CN1CCOCC1)Nc1ccccc1N1CCOCC1	2	87*	0	7	16	17
O=C(Nc1cc(Cl)ccc1Cl)c1nn2c(C(F)(F)F)cc(-c3cccs3)nc2c1Br	1	-7	0	-11	x	x
CC1CCN(CC(=O)Nc2ccc(C(=O)N3CCCCC3)cc2)CC1	1	59*	0	-1	3	11
O=S(=O)(c1ccc2ccccc2c1)N1CCN(c2cc(N3CCOCC3)ncn2)CC1	1	2	0	-5	x	x
Cc1ccc(C)c(NC(=O)C23CCC(C)(C(=O)C2=O)C3(C)C)c1 (stereo not given)	3	1	0	-3	x	x
O=C(c1ccccc1[N+](=O)[O-])n1cnc2ccccc21	1	56*	0	4	-3	12
CCCCN(CC)c1ncnc2sc(C)c(C)c12	0	51*	0	0	10	-2
O=C(NCc1ccco1)Nc1c[nH]c2cccnc2c1=O	-1	59*	-1	-4	81*	87*
Cc1nc2cc(Cl)c([N+](=O)[O-])cc2o1	2	-14	0	1	x	x
COc1ccccc1N1CCN(S(=O)(=O)c2cccc3c(N(C)C)cccc23)CC1	-1	-8	0	-2	x	x
CC(=O)Cn1nnc(-c2ccccc2)n1	-1	2	0	-10	x	x
CC(=O)c1ccc(OCCCN2CCN(C)CC2)cc1	0	37	0	1	x	x
CN1CCN(c2ccnc3c(-c4cccc5cccnc45)cnn23)CC1	0	-1	0	-17	x	x
N#Cc1cc(N)c(Nc2ccccc2)cc1C#N	3	0	0	-4	x	x

Screening data (PubChem)
